Assay outcomes deposited in PubChem by National Center for Advancing Translational Sciences (NCATS).
IL1B secr inh: inflammasome signaling inhibition, IL-1 beta readout. 360,000 compounds, 4.7% hits. THP-1 LPS/ATP IL-1B secretion, AlphaLISA, 16 h; hits give low values. activity change, % at 57.5 µM. AID 743279; in the data active = activity change below about -50%; inconclusive = mostly about -30% to -49%
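Secreted IL-1B measured by AlphaLISA bead assay after 16 h compound exposure of THP-1 cells; compounds (final up to 57.5 uM) added 1 h before LPS (250 ng/mL) and ATP (1.25 mM) stimulation; lower signal means less secretion.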
RORg inh: ROR gamma (mouse) transcription inhibition; P51450; Drosophila S2 Gal4-RORgamma UAS-luciferase reporter, 20 h; Potency, µM (series often up to 53.6 µM), without a hit: at the top dose activity change, negative = inhibition, hits mostly inhibitors; 310,000 compounds, 5.4% hits; AID 2551; also: potency is read from the fitted curve at half-maximal effect; nearly all actives have a fitted effect of over 60% in size
Target sequence (P51450 whole entry, looked up, the tested form may be a part): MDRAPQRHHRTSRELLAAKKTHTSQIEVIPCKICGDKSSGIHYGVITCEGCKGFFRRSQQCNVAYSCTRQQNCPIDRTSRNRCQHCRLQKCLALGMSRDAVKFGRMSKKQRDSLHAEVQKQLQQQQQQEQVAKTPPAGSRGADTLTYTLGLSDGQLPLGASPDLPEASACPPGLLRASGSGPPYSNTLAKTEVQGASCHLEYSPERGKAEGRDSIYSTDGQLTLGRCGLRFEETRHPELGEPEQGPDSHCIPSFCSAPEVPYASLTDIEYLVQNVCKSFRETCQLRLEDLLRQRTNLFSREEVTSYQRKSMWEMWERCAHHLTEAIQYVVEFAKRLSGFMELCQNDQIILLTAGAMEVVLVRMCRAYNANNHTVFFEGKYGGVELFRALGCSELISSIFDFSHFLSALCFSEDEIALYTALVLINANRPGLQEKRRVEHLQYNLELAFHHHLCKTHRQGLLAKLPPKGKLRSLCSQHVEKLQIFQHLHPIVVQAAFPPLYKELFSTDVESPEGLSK
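Drosophila S2 cells stably expressing Gal4-DBD/mouse RORγ fusion under metallothionein promoter plus UAS-luciferase; compound 1 h, then 700 uM CuSO4 induction for 20 h at ambient temperature; inhibition read as reduced luminescence.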
ELG1 DNA repair: ELG1-dependent DNA repair inhibition | Potency, µM (top dose mostly 46.1 µM), inactives show at the top dose activity change, negative = inhibition, hits mostly inhibitors | HEK293T ELG1-luciferase reporter, luminescence, 16 h; DNA damage induced by 5-fluorouridine | AID 504467 | 330,000 compounds, 2.3% hits; also: potency is read from the fitted curve at half-maximal effect; nearly all actives have a fitted effect of over 55% in size
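Overnight (16 hr) co-exposure of 2,000 cells/well to 5-fluorouridine and compound at 37 °C preceded detection. Luciferase was quantified via ONE-Glo luminescence; loss of signal denotes inhibition.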
VP16 counter: Gal4-VP16 reporter inhibition counter-screen; Drosophila S2 Gal4-VP16 UAS-luciferase, luminescence, 20 h; 310,000 compounds, 3.5% hits; Potency, µM (series often up to 53.6 µM), without a hit: top-dose activity, negative = inhibition, actives largely listed as inhibitors;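 also: Gal4-VP16 expression switched on by copper sulfate through the metallothionein promoter; potency is read from the fitted curve at half-maximal effect; nearly all actives have a fitted effect of over 50% in size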
TDP1 cell CPT: DT40-hTDP1 cell growth loss with CPT. chicken DT40 Tdp1-/-;hTDP1 cells + 20 nM CPT, ATP luminescence, 48 h. Potency, µM (series often up to 46.2 µM), inactives show at the highest dose activity change, negative = growth inhibition, hits mostly inhibitors. 420,000 compounds, 12% hits. AID 686979; also: potency is read from the fitted curve at half-maximal effect; nearly all actives have a fitted effect of over 55% in size
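Chicken DT40 Tdp1-/- cells stably complemented with human TDP1 were seeded at 400 cells/well in medium containing 20 nM camptothecin, exposed to pin-transferred compounds, and grown at 37 °C for at least 48 hr. Viability was read as ATP luminescence.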
TDP1 cell noCPT: qHTS for Inhibitors of human tyrosyl-DNA phosphodiesterase 1 (TDP1): qHTS in cells in absence of CPT. DT40 Tdp1-/- hTDP1 cells, no CPT, ATP luminescence, 48 h. Potency, µM (top dose mostly 46.2 µM), inactives show at the highest dose activity change, negative = growth inhibition, usual class: inhibitors. 420,000 compounds, 15% hits. AID 686978, 2013; also: potency is read from the fitted curve at half-maximal effect; nearly all actives have a fitted effect of over 55% in size
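Luminescent ATP content (CellTiter-Glo) served as the growth readout. Knockout chicken DT40 cells expressing human TDP1 were exposed to compounds without camptothecin for a minimum 48 hr at 37 °C.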
Numbers without * were called inactive; i = inactive; ? = inconclusive; . = not tested or not shown; [ ] = another dose, or the depositor's remark. An excerpt weighted towards active compounds, which were near 21% of everything screened. Unless noted, calls follow the shape of the dose curve; as a rule, active = well fitted curve in the direction sought with a large enough effect; inconclusive = small, poorly fitted or top-dose-only effect, or another doubt; inactive = no such curve, though single readings can be large; an effect the other way counts as inactive or inconclusive. % is scaled to controls: 0 for no effect and ±100 for the full control effect.

SMILES	IL1B secr inh	RORg inh	ELG1 DNA repair	VP16 counter	TDP1 cell CPT	TDP1 cell noCPT
COc1ccc(NC(=O)CSc2nccc(C)n2)cc1	24	-1%[0.365 µM]	?	.	-23%	-23%
Cc1nc(SC(C(N)=O)c2ccccc2)c(C#N)c(C)c1C (stereo unspecified)	17	-1%	-10%	13%	-1%	?
Cn1cccc1C(=O)N1CCC2(CC1)CN(Cc1cc(C(F)(F)F)cc(C(F)(F)F)c1)C2	.	4%	.	-4%	?	?
CCc1ccccc1NC(=O)c1cc([N+](=O)[O-])ccc1N1CCOCC1	26	-1%	10%	2%	-19%	12%
O=C(N[C@H]1CCC(=O)N([C@H](CSc2ccc(Br)cc2)Cc2ccccc2)CC1)OCc1ccccc1	-23	.	0%	.	?	18µM*
Cc1ccccc1CNCc1c(C(=O)O)c(C)n(Cc2ccc(F)cc2Cl)c1C	.	.	.	.	-21%	-19%
Nc1cc2sc(-c3ccc(C(=O)O)cc3)nc2cc1Cl	10	10µM*	?	11µM*	8.2µM*	?
Cc1ncsc1CCSc1nc2ccccc2c(=O)n1C	-11	26%	?	-16%	?	23µM*
CC(C)Cc1ccc(CN2C(C(C)C)C(=O)N(Cc3cn(CCC4OCCO4)nn3)CCS2(=O)=O)cc1 (stereo unspecified)	-56*	.	.	.	?	18µM*
COc1cc(/C=N/NC(=O)c2cc(-c3ccccc3OC(C)C)nc3ccccc23)ccc1O	3	?	?	-14%	?	1.8µM*
Cn1nc([N+](=O)[O-])c(C(C#N)c2ccccn2)c(Cl)c1=O (stereo unspecified)	-102*	10µM*	-18%	?	5.2µM*	3.7µM*
CC(=O)OC1CC2C(C)(C)C(=O)C3OC3[C@]2(C)C2CC[C@@]3(C)C(c4ccoc4)OC(=O)C4OC43[C@]12C (stereo partly specified)	.	30%	.	?	7%	-12%
COC(=O)c1cc(-c2ccccc2)c2c(=O)n(C)c(=O)n(C)c2n1	.	-17%	2%	-4%	.	.
c1ccc(C[C@H]2CN=C(Nc3ccccc3)N2CC2CCCC2)cc1	-70*	.	.	.	10µM*	12µM*
Cc1nc(N)nc(N(C)c2ccccc2)c1Br	21	.	.	.	?	?
CC1=C(C(=O)N2CCOCC2)CC(CC(=O)NC(c2ccccc2)c2ccccc2)C(=O)N1CCC1=CCCCC1 (stereo unspecified)	-19	.	.	.	?	?
CCc1nn2c(=O)cc(COc3cccc(NC(=O)c4ccco4)c3)nc2s1	-10	36%	-2%	-5%	21µM*	?
Cc1cccc(OCc2nnc(SCC(=O)NCCc3ccccc3)o2)c1	13	-14%	2%	3%	-1%	-8%
OCCC1CN(Cc2cnc(-c3ccccc3)s2)CCN1C1CCCCC1 (stereo unspecified)	-3	-4%	17%	7%	-5%	?
NS(=O)(=O)c1ccc(CNC(=O)c2ccc(NS(=O)(=O)c3cccs3)cc2)cc1	-3	.	?	.	0%	15%
CCOC(=O)Cn1nc(/C=C/c2ccccc2)ccc1=O	-3	-86%	18%	14µM*	-19%	-16%
CCC(C(=O)OCC(=O)C1(O)CCC2C3CCC4=CC(=O)CCC4(C)C3C(O)CC21C)C(C)C (stereo unspecified)	-27	.	.	.	9.2µM*	16µM*
Cc1cccc(NC(=S)NCCc2ccc3c(c2)OCCO3)c1C	-24	4µM*	?	?	?	?
COc1cccc(/C=C/c2ccc3cccc(O)c3n2)c1OC	35	2.8µM*	?	5.6µM*	?	16µM*
CC(C)Cc1nnc(NC(=O)C23CC4CC(CC(C4)C2)C3)s1	38	?	15%	-17%	?	18µM*
